# Laboratory results reported in PubChem BioAssay (Tox21).
# Results filed as inconclusive are left out. A call without a number means that no potency is given here. Unmarked numbers belong to inactive results. Calls of active or inactive are those of the source. Unless noted, the call rests on the fitted dose curve; in most records, active means well fitted curve in the direction sought with a large enough effect in the repeat runs; inconclusive means weak or mixed curves; inactive means no such curve, though single readings can be large; an effect the other way counts as inactive or inconclusive.
# Columns and labels:
# [1] = qHTS assay to identify small molecule that activate the aryl hydrocarbon receptor (AhR) signaling pathway - cell viability counter screen (AID 743086); settings: HepG2-AhR-luc viability, CellTiter-Fluor, 24 h; series mostly up to 70.3 µM;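 further: HepG2 liver cells carrying the AhR DRE luciferase reporter; nearly all actives have a fitted effect of over 45% in size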
# Summary of the method: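 HepG2-AhR-luc (HG2L7.5c1) cells, 4000/well, were preincubated 5 h at 37C, exposed to compound in qHTS format for 24 hr at 37C, then given CellTiter-Fluor for 30 min; viability was read as fluorescence in the reporter wells.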
# [2] = target: Peroxisome proliferator-activated receptor gamma (Homo sapiens) (UniProt P37231); experiment: qHTS assay to identify small molecule agonists of the peroxisome proliferator-activated receptor gamma (PPARg) signaling pathway (AID 743094; active means well fitted activation curve with a large enough effect in the signal ratio in the repeat runs, not every such curve was filed as active; the % refers to the signal ratio); settings: HEK293H PPARg-UAS-bla, beta-lactamase FRET ratio, 17 h; series mostly up to 57 µM
# Summary of the method: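 HEK293H PPARg-bla cells, 5 h settle at 37C/5% CO2; compound (DMSO) 17 h, 37C; B/G FRET substrate 1 h RT; fluorescence intensity read-out. qHTS format.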
# [3] = target: Peroxisome proliferator-activated receptor gamma (Homo sapiens) (UniProt P37231); experiment: qHTS assay to identify small molecule antagonists of the peroxisome proliferator-activated receptor gamma (PPARg) signaling pathway (AID 743191; calls by dose curve; further: nearly all actives have a fitted effect of over 30% in size); settings: HEK293H PPARg-UAS-bla, beta-lactamase ratio, antagonist, 17 h; series mostly up to 62.6 µM
# Summary of the method: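 GeneBLAzer PPARg UAS-bla HEK293H cells carrying a UAS-driven beta-lactamase reporter were plated at 3000 cells/well, preincubated 5 h at 37C, then given compound for 17 h at 37C; LiveBLAzer B/G FRET substrate was read after 1 h at room temperature.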
# [4] = qHTS assay to identify small molecule antagonists of the peroxisome proliferator-activated receptor gamma (PPARg) signaling pathway - cell viability counter screen (AID 743194); settings: PPARg-bla HEK293H viability, CellTiter-Glo luminescence, 17 h; Potency: co-treated with 50 nM rosiglitazone; series mostly up to 62.6 µM; further: nearly all actives have a fitted effect of over 55% in size
# Summary of the method: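 PPARg-UAS-bla HEK293H cells were plated, rested 5 h at 37 C, then treated with compounds plus rosiglitazone (50 nM final) for 17 h at 37 C; viability was then read by CellTiter-Glo luminescence after 30 min at room temperature.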
# [5] = qHTS assay for small molecule agonists of the antioxidant response element (ARE) signaling pathway (AID 743202; active means well fitted activation curve with a large enough effect in the signal ratio in the repeat runs, not every such curve was filed as active; the % refers to the signal ratio; further: potency means the concentration at half of the fitted maximal effect); settings: HepG2 ARE-bla reporter, beta-lactamase FRET, 16 h; series mostly up to 73.3 µM
# Summary of the method: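 Following a 16 h, 37 C exposure of reporter HepG2 cells (ARE-driven beta-lactamase, 2,000 cells/well) to compounds, FRET substrate was applied for 2 h at room temperature and fluorescence intensity recorded.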
# [6] = qHTS assay for small molecule agonists of the antioxidant response element (ARE) signaling pathway - cell viability counter screen (AID 743203; calls by dose curve; further: nearly all actives have a fitted effect of over 55% in size); settings: ARE-bla HepG2 viability, CellTiter-Glo luminescence, 16 h; series mostly up to 73.3 µM
# Summary of the method: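 Luminescence read-out (CellTiter-Glo, 30 min at room temperature) measured cell viability in the same wells as the ARE beta-lactamase reporter. HepG2 ARE-bla cells were treated with compounds for 16 hrs at 37C/5% CO2.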
# [7] = qHTS assay for small molecule activators of the heat shock response signaling pathway - cell viability counter screen (AID 743209); settings: HSE-bla HeLa viability, CellTiter-Glo luminescence, 5 h; series mostly up to 62.6 µM; further: nearly all actives have a fitted effect of over 50% in size
# Summary of the method: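 HSE-bla HeLa; 1500 cells/well; overnight 37 C, 5% CO2; compound 5 h 37 C; LiveBLAzer B/G substrate 2.5 h RT; CellTiter-Glo 30 min RT; luminescence.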
# [8] = qHTS assay for small molecule activators of the heat shock response signaling pathway (AID 743210; active means well fitted activation curve with a large enough effect in the signal ratio in the repeat runs, with a control signal flat, not every such curve was filed as active; the % refers to the signal ratio); settings: HeLa HSE-bla reporter, beta-lactamase ratio, 5 h; series mostly up to 62.6 µM
# Summary of the method: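 Heat shock element–beta-lactamase HeLa reporter cells; qHTS with compounds for 5 h at 37 C; detection by FRET substrate fluorescence after 2.5 h at RT.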
# [9] = qHTS assay to identify small molecule agonists of the peroxisome proliferator-activated receptor delta (PPARd) signaling pathway - cell viability counter screen (AID 743211); settings: PPARd-bla HEK293H viability, CellTiter-Glo luminescence, 17 h; series mostly up to 62.6 µM; further: nearly all actives have a fitted effect of over 55% in size
# Summary of the method: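 HEK293H PPARd-bla, 3000 cells/well; 5 h preincubation 37C/5% CO2; cpd in DMSO, 17 h 37C; B/G FRET substrate 2 h RT; CellTiter-Glo 30 min RT, luminescence.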
# [10] = target: Aryl hydrocarbon receptor (Homo sapiens) (UniProt P35869); experiment: qHTS assay to identify small molecule that activate the aryl hydrocarbon receptor (AhR) signaling pathway (AID 743085); settings: HepG2 AhR-luc (HG2L7.5c1), luciferase, 24 h; series mostly up to 70.3 µM;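 further: HG2L7.5c1 human HepG2 liver cells with stably integrated DRE-driven firefly reporter; nearly all actives have a fitted effect of over 15% in size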
# Summary of the method: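 Cell line HG2L7.5c1 (human hepatoma, 20× DRE-luc). Plated, 5 h 37C, compound/DMSO added, 24 h 37C. CellTiter-Fluor 30 min 37C → fluorescence; then ONE-Glo 30 min RT → luminescence.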
# Sequence of Aryl hydrocarbon receptor (Homo sapiens) (P35869 whole entry, looked up): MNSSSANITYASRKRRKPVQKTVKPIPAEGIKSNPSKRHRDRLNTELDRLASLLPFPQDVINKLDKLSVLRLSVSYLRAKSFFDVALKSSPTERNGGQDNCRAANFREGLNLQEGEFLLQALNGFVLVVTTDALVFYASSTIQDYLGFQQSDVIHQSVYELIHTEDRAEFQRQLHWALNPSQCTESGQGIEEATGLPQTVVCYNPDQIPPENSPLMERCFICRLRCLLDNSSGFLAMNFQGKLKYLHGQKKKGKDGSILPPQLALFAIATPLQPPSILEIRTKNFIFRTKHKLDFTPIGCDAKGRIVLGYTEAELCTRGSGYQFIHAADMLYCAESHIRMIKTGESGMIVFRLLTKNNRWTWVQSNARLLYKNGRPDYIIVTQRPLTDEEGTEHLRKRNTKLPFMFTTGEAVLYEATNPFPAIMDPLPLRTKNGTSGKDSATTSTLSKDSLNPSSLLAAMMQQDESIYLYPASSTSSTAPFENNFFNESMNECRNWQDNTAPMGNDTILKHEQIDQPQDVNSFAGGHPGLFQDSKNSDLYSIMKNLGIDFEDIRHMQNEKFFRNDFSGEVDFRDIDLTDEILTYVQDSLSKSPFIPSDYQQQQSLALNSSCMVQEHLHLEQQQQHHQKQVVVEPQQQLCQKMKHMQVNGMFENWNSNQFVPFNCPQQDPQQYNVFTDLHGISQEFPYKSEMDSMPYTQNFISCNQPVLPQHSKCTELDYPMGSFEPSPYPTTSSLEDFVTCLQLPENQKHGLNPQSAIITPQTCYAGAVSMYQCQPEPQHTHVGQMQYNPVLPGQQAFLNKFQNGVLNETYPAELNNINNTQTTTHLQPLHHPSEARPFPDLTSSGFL
# Sequence of Peroxisome proliferator-activated receptor gamma (Homo sapiens) (P37231 whole entry, looked up): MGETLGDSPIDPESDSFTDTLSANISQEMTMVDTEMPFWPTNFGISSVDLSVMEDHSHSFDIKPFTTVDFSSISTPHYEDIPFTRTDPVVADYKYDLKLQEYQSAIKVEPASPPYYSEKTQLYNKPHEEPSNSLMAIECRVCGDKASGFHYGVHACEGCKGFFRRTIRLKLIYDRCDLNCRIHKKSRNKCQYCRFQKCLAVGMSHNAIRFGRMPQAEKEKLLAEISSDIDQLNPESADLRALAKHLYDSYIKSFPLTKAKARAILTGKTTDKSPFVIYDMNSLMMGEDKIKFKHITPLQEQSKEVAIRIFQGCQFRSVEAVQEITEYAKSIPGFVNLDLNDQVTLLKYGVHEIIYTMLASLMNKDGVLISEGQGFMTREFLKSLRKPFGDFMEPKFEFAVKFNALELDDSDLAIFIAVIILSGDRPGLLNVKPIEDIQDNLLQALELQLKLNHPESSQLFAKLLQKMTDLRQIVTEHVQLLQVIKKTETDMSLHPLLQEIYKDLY
Structure (SMILES),Potency [1],outcome [2],Potency [3],Potency [4],Potency [5],Potency [6],Potency [7],Potency [8],Potency [9],Potency [10]
Cl/C=C/CCl,inactive,inactive,inactive,inactive,inactive,inactive,inactive,inactive,inactive,–
CN1C(=O)COc2c(C(=O)NC3CN4CCC3CC4)cc(Cl)cc21 (stereo unspecified),inactive,–,inactive,inactive,–,inactive,inactive,inactive,inactive,inactive
CC(C)C(C)(N)C#N (stereo unspecified),inactive,–,–,inactive,inactive,inactive,inactive,inactive,inactive,inactive
O=P(O)(O)c1ccccc1,inactive,–,–,inactive,inactive,inactive,inactive,inactive,inactive,inactive
O=C(O)C(F)(F)C(F)(F)C(F)(F)C(F)(F)C(F)(F)C(F)(F)F,inactive,inactive,–,–,–,inactive,inactive,inactive,inactive,inactive
CCN(CCO)CCO,–,inactive,inactive,inactive,–,inactive,inactive,inactive,inactive,inactive
CS(=O)(=O)c1ccc(C(=O)C2C(=O)CCCC2=O)c(Cl)c1COCC(F)(F)F,inactive,–,inactive,–,inactive,inactive,inactive,–,inactive,inactive
Cc1ccc(-c2nc3ccc(C)cn3c2CC(=O)N(C)C)cc1,inactive,inactive,inactive,inactive,inactive,inactive,inactive,inactive,inactive,–
O=C1CC(=O)NC(=O)N1,inactive,–,inactive,inactive,inactive,inactive,inactive,inactive,inactive,inactive
O=C1CCCCC1Cl (stereo unspecified),inactive,–,inactive,–,–,inactive,inactive,–,inactive,inactive
O=C/C=C/c1ccco1,inactive,–,–,inactive,inactive,inactive,inactive,inactive,inactive,inactive
CC(=O)OCC1=C(C(=O)O)N2C(=O)[C@@H](N)[C@H]2SC1,inactive,–,–,–,inactive,inactive,–,inactive,inactive,–
ClCCN1CCCC1,–,–,inactive,inactive,–,inactive,–,inactive,inactive,–
CCOC(=O)c1ncn2c1CN(C)C(=O)c1c(I)cccc1-2,inactive,inactive,inactive,–,inactive,inactive,inactive,inactive,inactive,–
C=CCCC#N,inactive,inactive,–,–,inactive,inactive,–,inactive,inactive,–
C/C(=N\NC(=O)Nc1cc(F)cc(F)c1)c1ncccc1C(=O)O,inactive,inactive,–,inactive,inactive,inactive,inactive,inactive,inactive,–
CCN1CCCC1CNC(=O)C(O)(c1ccccc1)c1ccccc1 (stereo unspecified),–,–,inactive,inactive,–,inactive,inactive,inactive,inactive,–
O=c1[nH]c2ccccc2n1C1CCNCC1,–,–,inactive,inactive,inactive,inactive,inactive,inactive,inactive,–
CC(Cc1ccccc1)NCCCCl (stereo unspecified),–,–,–,–,inactive,inactive,inactive,inactive,inactive,–
CCc1ccc(C2CCNCC2)cc1,–,–,inactive,inactive,inactive,inactive,inactive,inactive,inactive,–
CC(C)(C)C(=O)C(Cl)Cl,inactive,–,–,–,–,inactive,inactive,inactive,inactive,–
CCOC(=O)C(SP(=S)(OC)OC)c1ccccc1 (stereo unspecified),inactive,inactive,inactive,inactive,inactive,inactive,inactive,inactive,inactive,–
C1CN2CCC1CC2,–,–,inactive,inactive,inactive,inactive,inactive,inactive,inactive,–
Cc1cccc2sc3nncn3c12,inactive,inactive,–,inactive,1.37 µM (active),inactive,inactive,inactive,inactive,–

Structure (SMILES),Potency [1],outcome [2],Potency [3],Potency [4],Potency [5],Potency [6],Potency [7],Potency [8],Potency [9],Potency [10]
CCC(C(N)=O)N1CCCC1=O (stereo unspecified),inactive,inactive,–,inactive,inactive,inactive,inactive,inactive,inactive,–
CCC(C)C(C)(COC(N)=O)COC(N)=O (stereo unspecified),–,–,inactive,inactive,inactive,inactive,inactive,inactive,inactive,–
COC[C@@H](NC(C)=O)C(=O)NCc1ccccc1,–,–,inactive,inactive,–,inactive,inactive,inactive,inactive,–
CC[C@@H](CO)NC(=O)[C@@H]1C=C2c3cccc4c3c(cn4C)C[C@H]2N(C)C1,inactive,–,inactive,–,inactive,inactive,inactive,inactive,inactive,–
CON(C)C(=O)Nc1ccc(Br)cc1,inactive,–,–,inactive,inactive,inactive,inactive,inactive,inactive,–
CC(C)c1ccc(O)cc1,inactive,inactive,inactive,inactive,–,inactive,inactive,inactive,inactive,–
N[C@@H]1C[C@H]1c1ccccc1,inactive,inactive,inactive,inactive,inactive,inactive,inactive,inactive,inactive,–
Clc1nc(Cl)nc(Nc2ccccc2Cl)n1,inactive,inactive,inactive,–,–,inactive,inactive,inactive,inactive,–
C=C(Cl)CCl,inactive,inactive,inactive,inactive,inactive,inactive,inactive,inactive,inactive,–
c1ccc2c(c1)CCNC2,inactive,–,inactive,inactive,inactive,inactive,inactive,inactive,inactive,–
O=CCCl,inactive,inactive,inactive,–,inactive,inactive,inactive,inactive,inactive,–
CN1COCN(Cc2cnc(Cl)s2)/C1=N\[N+](=O)[O-],inactive,inactive,–,inactive,inactive,inactive,inactive,inactive,inactive,–
CCC1(CC)C(=O)C=CNC1=O,inactive,inactive,inactive,–,inactive,inactive,inactive,inactive,inactive,–
CNC(=O)Oc1cc(C)c(N(C)C)c(C)c1,inactive,inactive,inactive,–,inactive,inactive,inactive,–,inactive,–
CC(C)(N)Cc1ccccc1Cl,–,–,inactive,inactive,–,–,inactive,inactive,inactive,–
CCOC(=O)COc1ccc(Cl)cc1Cl,inactive,–,–,inactive,inactive,inactive,inactive,inactive,inactive,–
O=[N+]([O-])c1cccc(CCl)c1,inactive,–,–,inactive,31.3 µM (active),inactive,inactive,inactive,inactive,–
C=CCC1(C(C)CC)C(=O)NC(=O)NC1=O (stereo unspecified),–,–,inactive,inactive,–,inactive,inactive,–,inactive,–
CCCOC(=O)c1cncn1C(C)c1ccccc1 (stereo unspecified),–,–,inactive,inactive,inactive,inactive,inactive,inactive,inactive,–
C[C@H](CN1CCOCC1)C(C(=O)N1CCCC1)(c1ccccc1)c1ccccc1,–,inactive,–,inactive,inactive,inactive,inactive,inactive,inactive,–
CCC(CC)(CNC(=O)CCCO)c1cccc(OC)c1,–,–,inactive,inactive,inactive,inactive,inactive,inactive,–,–
COc1ccccc1OC,inactive,inactive,inactive,–,inactive,inactive,inactive,inactive,inactive,–
CCCOC(=O)Cc1ccc(OCC(=O)N(CC)CC)c(OC)c1,inactive,inactive,inactive,inactive,inactive,inactive,inactive,inactive,inactive,–
